Results from the supplement of paper PMC11732987, “Enantioselective OTUD7B fragment discovery through chemoproteomics screening and high-throughput optimisation” (Communications Chemistry, 2025).

Experiments:
Assay in all cases: log2 ratio of Biotin-Ahx-Ub-VS probe labelling (fragment/DMSO); higher = less target engagement (more negative = stronger competition), active = hit call of the paper (q ≤ 0.05, log2 ratio ≤ -1)
Details in all cases: compound concentration: 200 uM; treatment time: 3 h
[1] = target: T1, USP19 (UniProt O94966)
T1 sequence (whole entry): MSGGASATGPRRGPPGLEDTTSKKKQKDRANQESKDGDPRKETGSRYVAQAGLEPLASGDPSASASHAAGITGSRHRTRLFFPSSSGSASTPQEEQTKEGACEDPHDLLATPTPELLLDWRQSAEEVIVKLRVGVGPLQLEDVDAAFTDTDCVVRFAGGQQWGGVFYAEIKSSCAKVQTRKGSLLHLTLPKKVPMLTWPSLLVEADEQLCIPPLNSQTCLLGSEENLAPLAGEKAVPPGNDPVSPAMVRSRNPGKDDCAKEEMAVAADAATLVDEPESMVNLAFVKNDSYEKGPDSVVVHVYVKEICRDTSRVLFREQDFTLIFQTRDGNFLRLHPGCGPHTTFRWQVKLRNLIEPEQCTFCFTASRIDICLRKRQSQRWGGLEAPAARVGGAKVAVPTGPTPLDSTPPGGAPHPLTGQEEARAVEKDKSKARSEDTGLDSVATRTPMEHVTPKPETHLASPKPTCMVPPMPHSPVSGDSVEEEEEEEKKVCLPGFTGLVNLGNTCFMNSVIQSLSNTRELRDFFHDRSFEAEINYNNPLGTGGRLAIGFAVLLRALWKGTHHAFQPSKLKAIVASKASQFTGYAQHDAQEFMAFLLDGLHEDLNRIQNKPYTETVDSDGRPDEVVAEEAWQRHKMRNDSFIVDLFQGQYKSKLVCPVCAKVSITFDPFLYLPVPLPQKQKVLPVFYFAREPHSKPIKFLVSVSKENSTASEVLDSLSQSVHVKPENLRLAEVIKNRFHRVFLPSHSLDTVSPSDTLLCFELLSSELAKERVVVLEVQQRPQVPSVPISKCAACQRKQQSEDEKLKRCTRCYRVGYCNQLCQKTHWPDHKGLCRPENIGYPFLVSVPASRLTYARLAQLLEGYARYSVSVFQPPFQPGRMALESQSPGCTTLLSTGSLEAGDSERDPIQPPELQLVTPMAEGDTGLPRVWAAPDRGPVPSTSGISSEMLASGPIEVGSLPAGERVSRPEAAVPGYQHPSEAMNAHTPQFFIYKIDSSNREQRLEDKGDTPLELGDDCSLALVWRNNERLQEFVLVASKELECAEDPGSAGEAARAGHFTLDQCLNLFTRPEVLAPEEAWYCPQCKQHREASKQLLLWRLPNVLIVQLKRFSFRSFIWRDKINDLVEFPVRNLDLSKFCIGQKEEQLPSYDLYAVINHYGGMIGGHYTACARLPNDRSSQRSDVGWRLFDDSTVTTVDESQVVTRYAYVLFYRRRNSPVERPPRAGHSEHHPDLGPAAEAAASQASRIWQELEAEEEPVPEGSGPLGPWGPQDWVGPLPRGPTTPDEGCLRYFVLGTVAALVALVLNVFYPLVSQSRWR
In short: (§1)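 The table lists average log2 ratios of fragment over vehicle, from an unpaired t-test on global-median-normalised Spectronaut label-free quantities. Proteins with ≥2 unique peptides were used. Samples were HEK293T lysate (495 µg) treated in triplicate with fragment at 200 µM or vehicle for 3 h, then with Biotin-Ahx-Ub-VS (0.5 µM final) for 1 h, with labelled DUBs NeutrAvidin-enriched and run by diaPASEF LC-MS/MS.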

[2] = target: T2, USP22 (UniProt Q9UPT9)
T2 sequence (whole entry): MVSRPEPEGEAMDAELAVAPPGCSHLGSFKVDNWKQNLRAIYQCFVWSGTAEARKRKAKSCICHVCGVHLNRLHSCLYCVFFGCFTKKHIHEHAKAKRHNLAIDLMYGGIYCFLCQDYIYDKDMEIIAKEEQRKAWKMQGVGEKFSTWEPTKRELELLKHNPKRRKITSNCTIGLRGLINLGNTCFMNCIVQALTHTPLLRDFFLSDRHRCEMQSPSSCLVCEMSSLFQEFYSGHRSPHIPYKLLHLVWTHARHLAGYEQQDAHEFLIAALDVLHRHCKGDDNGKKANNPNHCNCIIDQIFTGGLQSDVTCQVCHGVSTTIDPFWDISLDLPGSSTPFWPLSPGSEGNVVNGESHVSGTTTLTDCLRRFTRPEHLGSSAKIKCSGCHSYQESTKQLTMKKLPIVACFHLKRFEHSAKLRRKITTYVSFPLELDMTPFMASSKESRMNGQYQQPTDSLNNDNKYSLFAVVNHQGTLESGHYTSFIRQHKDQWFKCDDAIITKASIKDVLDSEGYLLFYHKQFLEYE
In short: as §1

[3] = target: USP24 (UniProt Q9UPU5)
USP24, sequence (Q9UPU5 whole entry): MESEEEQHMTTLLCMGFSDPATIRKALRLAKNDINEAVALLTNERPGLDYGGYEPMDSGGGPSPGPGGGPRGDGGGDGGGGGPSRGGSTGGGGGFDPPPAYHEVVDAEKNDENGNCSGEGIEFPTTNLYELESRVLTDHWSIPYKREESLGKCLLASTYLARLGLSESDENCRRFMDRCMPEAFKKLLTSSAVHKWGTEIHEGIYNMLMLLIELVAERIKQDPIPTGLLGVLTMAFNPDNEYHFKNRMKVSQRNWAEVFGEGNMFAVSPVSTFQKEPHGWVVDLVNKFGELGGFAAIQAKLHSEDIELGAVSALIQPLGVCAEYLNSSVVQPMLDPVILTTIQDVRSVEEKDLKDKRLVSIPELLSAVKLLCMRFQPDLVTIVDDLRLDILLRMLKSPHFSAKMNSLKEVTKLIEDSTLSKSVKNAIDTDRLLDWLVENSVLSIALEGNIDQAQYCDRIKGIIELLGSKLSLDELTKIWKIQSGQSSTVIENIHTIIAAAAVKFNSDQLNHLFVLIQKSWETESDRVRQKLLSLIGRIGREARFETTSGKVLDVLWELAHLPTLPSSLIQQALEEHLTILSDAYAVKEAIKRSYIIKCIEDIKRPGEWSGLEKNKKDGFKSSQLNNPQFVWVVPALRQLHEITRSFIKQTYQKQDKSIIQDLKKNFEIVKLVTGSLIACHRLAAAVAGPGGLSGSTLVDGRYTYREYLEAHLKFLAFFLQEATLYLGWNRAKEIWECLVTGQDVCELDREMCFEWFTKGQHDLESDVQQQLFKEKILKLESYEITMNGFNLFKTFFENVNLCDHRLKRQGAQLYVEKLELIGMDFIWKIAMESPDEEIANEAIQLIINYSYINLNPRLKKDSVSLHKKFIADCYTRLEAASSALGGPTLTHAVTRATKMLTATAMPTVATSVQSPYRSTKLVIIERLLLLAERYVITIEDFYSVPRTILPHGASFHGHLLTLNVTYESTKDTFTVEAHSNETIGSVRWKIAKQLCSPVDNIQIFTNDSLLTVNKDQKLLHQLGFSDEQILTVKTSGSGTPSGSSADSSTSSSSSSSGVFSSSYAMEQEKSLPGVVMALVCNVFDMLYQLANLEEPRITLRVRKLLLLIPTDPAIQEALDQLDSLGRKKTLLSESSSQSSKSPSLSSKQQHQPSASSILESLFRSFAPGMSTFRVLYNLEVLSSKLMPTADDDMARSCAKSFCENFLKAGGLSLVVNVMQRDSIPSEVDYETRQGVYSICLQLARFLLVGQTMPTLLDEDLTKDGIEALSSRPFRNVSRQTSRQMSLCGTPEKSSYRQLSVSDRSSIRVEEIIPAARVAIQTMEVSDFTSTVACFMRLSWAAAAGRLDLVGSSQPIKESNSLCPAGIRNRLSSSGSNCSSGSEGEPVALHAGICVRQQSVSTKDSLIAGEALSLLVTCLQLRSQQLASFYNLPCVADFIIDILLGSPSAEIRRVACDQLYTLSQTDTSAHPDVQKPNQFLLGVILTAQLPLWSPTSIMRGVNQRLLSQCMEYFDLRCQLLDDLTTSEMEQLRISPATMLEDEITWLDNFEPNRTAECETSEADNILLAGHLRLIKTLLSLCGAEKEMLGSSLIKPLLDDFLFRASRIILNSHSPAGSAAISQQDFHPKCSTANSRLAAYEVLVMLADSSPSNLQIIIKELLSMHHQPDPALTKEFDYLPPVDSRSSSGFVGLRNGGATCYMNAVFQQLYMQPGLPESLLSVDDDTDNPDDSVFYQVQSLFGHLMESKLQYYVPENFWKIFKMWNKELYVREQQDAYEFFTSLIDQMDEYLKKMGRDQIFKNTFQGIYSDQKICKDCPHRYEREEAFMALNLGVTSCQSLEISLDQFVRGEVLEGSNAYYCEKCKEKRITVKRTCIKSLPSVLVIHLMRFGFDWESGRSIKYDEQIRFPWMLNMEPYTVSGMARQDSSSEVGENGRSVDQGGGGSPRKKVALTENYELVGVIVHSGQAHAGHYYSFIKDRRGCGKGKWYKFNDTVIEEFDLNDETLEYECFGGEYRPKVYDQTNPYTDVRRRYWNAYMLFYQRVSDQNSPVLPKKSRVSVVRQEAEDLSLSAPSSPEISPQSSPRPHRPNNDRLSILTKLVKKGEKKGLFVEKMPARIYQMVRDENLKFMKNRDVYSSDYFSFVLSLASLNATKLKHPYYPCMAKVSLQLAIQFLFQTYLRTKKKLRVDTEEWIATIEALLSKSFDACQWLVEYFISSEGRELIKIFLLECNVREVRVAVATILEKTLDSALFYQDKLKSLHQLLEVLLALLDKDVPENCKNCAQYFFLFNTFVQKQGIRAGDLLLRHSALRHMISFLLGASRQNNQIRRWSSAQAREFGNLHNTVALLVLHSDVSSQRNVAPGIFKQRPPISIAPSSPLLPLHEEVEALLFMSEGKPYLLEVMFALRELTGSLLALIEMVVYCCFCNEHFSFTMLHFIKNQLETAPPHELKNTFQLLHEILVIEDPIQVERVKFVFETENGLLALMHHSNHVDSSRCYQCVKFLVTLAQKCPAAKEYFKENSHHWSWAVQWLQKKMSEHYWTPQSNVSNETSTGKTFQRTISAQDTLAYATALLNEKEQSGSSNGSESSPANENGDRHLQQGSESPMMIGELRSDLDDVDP
In short: as §1

[4] = target: T3, USP25 (UniProt Q9UHP3)
T3 sequence (whole entry): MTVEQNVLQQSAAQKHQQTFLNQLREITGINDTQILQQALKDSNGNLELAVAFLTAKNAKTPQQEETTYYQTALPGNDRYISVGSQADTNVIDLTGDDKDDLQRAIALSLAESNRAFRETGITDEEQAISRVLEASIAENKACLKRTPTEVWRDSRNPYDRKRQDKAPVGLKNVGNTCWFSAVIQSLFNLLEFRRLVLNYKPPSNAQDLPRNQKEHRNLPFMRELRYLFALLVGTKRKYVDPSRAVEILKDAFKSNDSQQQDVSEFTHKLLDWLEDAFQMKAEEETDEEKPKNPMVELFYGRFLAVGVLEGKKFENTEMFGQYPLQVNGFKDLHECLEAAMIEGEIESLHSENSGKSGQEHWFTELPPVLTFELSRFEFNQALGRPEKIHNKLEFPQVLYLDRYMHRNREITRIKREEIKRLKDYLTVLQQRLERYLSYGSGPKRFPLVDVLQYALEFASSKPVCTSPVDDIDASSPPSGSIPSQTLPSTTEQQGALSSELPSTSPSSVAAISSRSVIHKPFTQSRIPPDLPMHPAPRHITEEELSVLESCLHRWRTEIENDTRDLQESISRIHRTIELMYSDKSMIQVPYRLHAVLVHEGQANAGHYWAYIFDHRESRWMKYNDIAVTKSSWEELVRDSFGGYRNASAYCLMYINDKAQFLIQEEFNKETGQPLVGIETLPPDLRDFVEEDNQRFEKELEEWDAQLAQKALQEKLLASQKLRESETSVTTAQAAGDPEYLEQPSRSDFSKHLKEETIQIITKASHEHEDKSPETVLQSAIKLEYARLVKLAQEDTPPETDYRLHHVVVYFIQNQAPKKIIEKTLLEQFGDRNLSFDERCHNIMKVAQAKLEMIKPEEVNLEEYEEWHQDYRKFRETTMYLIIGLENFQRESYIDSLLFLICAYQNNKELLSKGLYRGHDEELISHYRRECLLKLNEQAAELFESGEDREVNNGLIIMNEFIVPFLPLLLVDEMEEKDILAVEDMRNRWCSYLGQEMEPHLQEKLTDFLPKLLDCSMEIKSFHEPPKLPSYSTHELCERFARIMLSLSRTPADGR
In short: as §1

[5] = target: T4, USP28 (UniProt Q96RU2)
T4 sequence (whole entry): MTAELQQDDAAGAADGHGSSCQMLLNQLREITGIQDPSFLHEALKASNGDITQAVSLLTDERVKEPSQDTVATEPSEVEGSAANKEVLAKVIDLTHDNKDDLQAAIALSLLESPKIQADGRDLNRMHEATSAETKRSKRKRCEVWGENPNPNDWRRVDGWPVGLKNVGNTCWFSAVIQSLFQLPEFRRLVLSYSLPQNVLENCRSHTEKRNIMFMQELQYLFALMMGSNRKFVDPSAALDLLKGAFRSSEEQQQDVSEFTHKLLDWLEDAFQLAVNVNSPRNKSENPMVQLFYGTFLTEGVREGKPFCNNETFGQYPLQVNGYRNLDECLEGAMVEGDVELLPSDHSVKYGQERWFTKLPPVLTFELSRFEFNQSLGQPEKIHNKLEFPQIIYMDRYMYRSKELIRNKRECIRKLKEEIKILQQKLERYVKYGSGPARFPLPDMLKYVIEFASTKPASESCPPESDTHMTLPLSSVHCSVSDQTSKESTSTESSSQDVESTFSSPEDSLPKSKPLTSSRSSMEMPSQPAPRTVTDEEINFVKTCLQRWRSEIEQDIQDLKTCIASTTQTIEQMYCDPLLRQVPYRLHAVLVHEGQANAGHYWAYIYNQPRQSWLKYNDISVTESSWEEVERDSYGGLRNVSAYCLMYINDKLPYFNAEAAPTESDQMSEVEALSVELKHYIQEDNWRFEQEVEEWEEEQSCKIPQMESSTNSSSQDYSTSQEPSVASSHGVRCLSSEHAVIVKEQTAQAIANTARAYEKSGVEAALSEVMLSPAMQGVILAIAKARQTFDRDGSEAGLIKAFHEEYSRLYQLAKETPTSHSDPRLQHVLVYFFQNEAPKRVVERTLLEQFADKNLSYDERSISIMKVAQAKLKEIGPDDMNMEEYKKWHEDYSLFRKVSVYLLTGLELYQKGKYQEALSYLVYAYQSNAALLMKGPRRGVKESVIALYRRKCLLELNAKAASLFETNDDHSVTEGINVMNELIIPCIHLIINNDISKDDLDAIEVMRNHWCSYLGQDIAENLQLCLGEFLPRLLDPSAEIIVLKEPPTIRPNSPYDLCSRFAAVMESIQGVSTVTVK
In short: as §1

Measured: log2 ratio of Biotin-Ahx-Ub-VS probe labelling

Cl.O=C(CCl)NCc1cc2c(nc1O)CCCC2
inactive: [1] -0.0739 | [2] -0.0357 | [3] -0.254 | [4] -0.59 | [5] -0.576
